Assay results taken from PubChem BioAssay AID686979 (National Center for Advancing Translational Sciences (NCATS), 2013).
In all, about 420,000 compounds went through this assay and about 50,000 (12%) were called active. Not shown: some 26% with an inconclusive outcome. This is one part of a sample in which actives are shown more often than they occur. Unmarked numbers belong to inactive results. Calls come from the whole dose curve; as a rule, active = well fitted inhibition curve with a large enough effect; inconclusive = small, poorly fitted or top-dose-only effect; inactive = flat fitted curve, though single readings scatter.

Experiment: qHTS for Inhibitors of human tyrosyl-DNA phosphodiesterase 1 (TDP1): qHTS in cells in presence of CPT; note: nearly all actives have a fitted effect of over 55% in size
Conditions: chicken DT40 Tdp1-/-;hTDP1 cells + 20 nM CPT, ATP luminescence, 48 h; series mostly up to 46.2 µM; activity change, negative = growth inhibition: at the top concentration
Outline: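 Chicken DT40 Tdp1-/- cells stably complemented with human TDP1 were seeded at 400 cells/well in medium containing 20 nM camptothecin, exposed to pin-transferred compounds, and grown at 37 °C for at least 48 hr. Viability was read as ATP luminescence.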
% is set by controls: 0 for no effect and ±100 for the full control effect; potency is the fitted concentration of half-maximal effect.

Structure (SMILES) | Potency | activity change, negative = growth inhibition [%]
CC(NC(=O)c1ccccc1C(=O)O)c1ccc(-n2ccnc2)cc1 (stereo not drawn) |  | 7.73
CCc1nc(N2CCN(C(C)=O)CC2)c2c3c(sc2n1)CCCC3 |  | -8.38
COc1ccccc1C(=O)COC(=O)CNS(=O)(=O)c1ccc(NC(C)=O)cc1 |  | -12.6
CN1CCNC(=O)C1CC(=O)NCCC1=CCCCC1 (stereo not drawn) |  | -0.969
Cc1nc(Nc2ccccc2F)c2nnn(Cc3ccccc3Cl)c2n1 |  | -15.9
CCC(C)NCCOCCOc1ccc(Br)cc1C (stereo not drawn) | 14.6 µM (active) | 
O=C(Nc1ncc2c(n1)-c1ccccc1OC2)c1ccc(Cl)cc1 |  | -18.9
Cc1ccc(S(=O)(=O)CC(=O)Nc2nnc(C)s2)cc1 |  | 10.5
CCOc1ccc(N(CC(=O)NCCc2ccc(F)cc2)S(=O)(=O)c2ccccc2)cc1 | 20.6 µM (active) | 
COc1ccc(C(=O)NC2CCCc3c2cnn3-c2cccc(C)c2C)c(OC)n1 (stereo not drawn) | 10.3 µM (active) | 
O=C(COC(=O)c1cc(=O)[nH]c2ccccc12)NCc1cccc(Cl)c1 |  | -26.8
Nc1ncnc2c1ncn2[C@@H]1O[C@H](C(=O)N2CCSC2)[C@@H](O)[C@H]1O |  | -29.7
COc1ccc(C(=O)CC(=O)c2ccc(C)cc2)c(O)c1 | 4.61 µM (active) | 
O=C1C(c2ccccn2)=[N+]([O-])c2ccccc21 |  | -28.8
Cn1ccnc1-c1nnn(-c2ccc(F)cc2)n1 |  | -4.66
C=C(C)C(=O)O[C@H]1C/C(C)=C\C(=O)/C=C(\C)[C@H](O)[C@@H]2OC(=O)C(=C)[C@@H]21 | 0.58 µM (active) | 
COc1ccc(C(=O)C2CCCN(S(=O)(=O)c3cccc(C)c3)C2)c(C)c1 (stereo not drawn) | 16.4 µM (active) | 
COc1cccc(/C=N/NC(=O)c2[nH]nc3c2CCc2ccccc2-3)c1O | 2.31 µM (active) | 
CCOc1ccc(C)cc1S(=O)(=O)NC1CCCCCC1 |  | -28.6
Cc1ccc(O)c(NC(=O)c2cc(-c3ccc(F)cc3)no2)c1 |  | -16.7
COc1ccc(NC(=O)C2COc3ccccc3O2)cc1 (stereo not drawn) |  | -1.97
COCC1CCN(C(=O)CCc2nnc(C3(c4ccc(Cl)cc4)CCC3)o2)C1 (stereo not drawn) |  | -18.8
CN(Cc1ccc(CNC[C@H]2O[C@@H](n3cnc4c(N)ncnc43)[C@H](O)[C@@H]2O)o1)S(C)(=O)=O |  | -7.47
CCOC(=O)c1ccc(NC(=O)Cn2c(=O)cc(C)c3c(C)nn(-c4cccc(F)c4)c32)cc1 |  | -0.48
CSc1ccc(/C=N/N2CCN(Cc3ccccc3Cl)CC2)cc1 |  | -24.1
O=C(Cn1ccc2cc(S(=O)(=O)N3CCCC3)ccc21)NCc1ccccc1 |  | -16.2
Cc1cc(Cl)ccc1NC(=S)NCCCN1CCCC1=O |  | 23.4

Structure (SMILES) | Potency | activity change, negative = growth inhibition [%]
Cc1nc(-c2ccc([N+](=O)[O-])cc2)c(-c2ccccc2)o1 |  | -23
COc1ccc(NC(=O)CN2CCN(S(=O)(=O)c3ccc(F)cc3)CC2)cc1Cl |  | -3.64
Nc1nonc1-n1nnc(C(=O)N/N=C/c2ccc(Cl)cc2)c1-c1ccc2c(c1)OCO2 |  | -20.4
COc1ccc(NC(=O)[C@H](NC(=O)[C@@H]2Cc3ccccc3CN2)c2ccccc2)cc1 |  | -24.6
Oc1ccc2ccccc2c1C=Nc1ccccc1 |  | 1.22
COC(=O)c1ccc(-c2c(-c3ccccc3)ncc3cc(OC)c(OC)cc23)cc1 | 20.6 µM (active) | 
CCOC(=O)CC(=O)CSc1nc(-c2ccccc2)cc(-c2ccc(Cl)cc2)c1C#N |  | -0.328
O=C(C[C@H]1C/C=C\C[C@@H](NC(=O)OCC2c3ccccc3-c3ccccc32)C(=O)O[C@@H](c2ccccc2)CNC1=O)N[C@H](CO)Cc1ccccc1 | 10.3 µM (active) | 
O=C(Nc1cccc2cccnc12)c1cccc2c(Br)cccc12 |  | -12.4
CCCCCn1c(=O)[nH]c2cc(C(=O)NCCCN3CCCCC3C)ccc2c1=O (stereo not drawn) |  | 0.222
COC(=O)Cc1csc(Nc2c(C)n(C)n(-c3ccccc3)c2=O)n1 |  | 5.14
COc1ccccc1C(=O)COC(=O)CSCC(=O)Nc1cc(C)on1 |  | -16.7
c1ccc(-c2noc(-c3cccs3)n2)nc1 | 8.2 µM (active) | 
O=C(COC(=O)c1ccccn1)NNC(=O)c1ccc([N+](=O)[O-])cc1 |  | 6.48
Cc1cccc(NC(=O)Nc2ccc(OCc3ccccc3)cc2)n1 |  | -26.1
COc1c(F)c(F)c(-c2csc(N)n2)c(F)c1F |  | -0.225
CCN(CC)CCCSc1nc2ccccc2s1 |  | 18.1
N/C(=N\OC(=O)c1ccc2c(c1)OCO2)c1ccc(Br)cc1 |  | -16.9
COc1ccccc1N(CC(=O)Nc1c(C)n(C)n(-c2ccccc2)c1=O)S(=O)(=O)c1ccccc1 |  | -1.58
Cn1nccc1C(=O)NC1CCCc2c1cnn2-c1ccccc1F (stereo not drawn) | 4.61 µM (active) | 
COc1cccc2c(O)cc(=O)n(C)c12 |  | -20.6
Cc1ccc(NC(=O)CN(C)C(=O)Cn2nnc(-c3ccccc3)n2)cc1 |  | 12.9
Cn1cncc1COC(=O)c1ccc(Cl)cc1 |  | -14.8
N#CCc1ccc(NC(=O)c2ccccc2C(=O)Nc2ccc(CC#N)cc2)cc1 |  | -10.6
CC(C)(C)C(=O)NC(NC(=S)Nc1ccc(S(N)(=O)=O)cc1)C(Cl)(Cl)Cl (stereo not drawn) |  | -7.12
COCCCNC(=O)c1c(NC(=O)c2cc(=O)c3cc(C)c(C)cc3o2)sc2c1CCCC2 |  | -17.6
